Screening data (PubChem BioAssay)
Peg3 prom inh = Peg3 promoter-driven luciferase inhibitors, primary screen, cell-based, HeLa, luciferase luminescence; inhibition, % at 20 µM; AID 588405, 2011; HeLa PEG-Prom luciferase reporter, overnight; hit rate 1.7% among 360,000;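 active = inhibition of at least 50% at 20 µM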
CF NFkB block = inhibitors of PAF-induced NF-kB signaling, primary screen, cell-based, GFP fluorescence, uHTS. KKLEB NF-kB-GFP reporter, GFP fluorescence overnight. inhibition, % at 5 µM. hit rate 0.86% among 360,000. AID 588850, 2011;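 active = at least 50% inhibition at 5 µM, scaled per plate between neutral and stimulator controls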;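 note: PAF is a Pseudomonas aeruginosa culture filtrate used as stimulus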
HIF-2a block = HIF-2a reporter inhibitors, primary screen, luminescence, 786-0 RCC cells; AID 624352, 2012; hit rate 0.72% among 360,000; inhibition, % at 18.8 µM; 786-0 RCC cells HIF-2a reporter, luciferase luminescence, overnight;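 active = inhibition of the luminescence signal of 40% or more relative to plate controls, in a single-dose primary screen at 18.75 µM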
KKLEB tox = cytotoxicity in KKLEB CF airway cells, primary screen, cytotoxicity control for CF NF-kB inhibitor project, cell-based, uHTS, fluorescence assay plates; KKLEB CF airway cells viability, ATPlite luminescence, overnight; stronger effect = lower value; cells stimulated with P. aeruginosa culture filtrate; activity change (cytotoxicity), % at 5 µM; hit rate 0.36% among 360,000; AID 602141, 2011;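 active = corrected activity change at or below -50% at 5 µM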
TRPM1 prom inh = inhibitors of MITF-dependent TRPM1 promoter reporter, primary screen, cell-based, SK-MEL-5, single point, luciferase; inhibition, % at 12.5 µM; SK-MEL-5 TRPM1 promoter luciferase, 24 h; hit rate 0.83% among 330,000; AID 488899, 2010;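 active = mean inhibition across replicates of 60% or more, whatever share of single replicates reaches that level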
Shn3 3UTR inh = reduction of Shn3 3'UTR firefly luciferase signal, primary screen, Schnurri-3 inhibitor project, cell-based, Clone20 osteoblasts, set 2 | Clone20 osteoblast Shn3 3'UTR firefly luciferase, 24 h | inhibition, % at 12.5 µM | hit rate 0.52% among 360,000 | AID 588674, 2011;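 active = mean inhibition of at least 75% with every replicate also reaching 75%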
Numbers stand for hits. Hits are enriched below; roughly 2.8% of the tested compounds scored in any of these assays.

O=C(Cc1ccccc1)Nc1cccc(N2C(=O)C=CC2=O)c1 was read as Peg3 prom inh 96, CF NFkB block 52, HIF-2a block inactive, KKLEB tox inactive, TRPM1 prom inh inactive and Shn3 3UTR inh inactive.
For COc1cc2ccc(NC(C)=O)cc2cc1OC the results were Peg3 prom inh inactive, CF NFkB block inactive, HIF-2a block inactive, KKLEB tox inactive and Shn3 3UTR inh inactive.
For CCOc1ccc(C(=O)Nc2cc(-c3nc4ccccc4[nH]3)ccc2Cl)cc1[N+](=O)[O-] the results were Peg3 prom inh 62.1, CF NFkB block inactive, HIF-2a block inactive, KKLEB tox -53.4, TRPM1 prom inh inactive and Shn3 3UTR inh inactive.
`CCCC[n+]1ccn(C2=C([O-])c3ccccc3C(=O)/C2=N\S(=O)(=O)c2ccc(Br)cc2)c1` gave Peg3 prom inh inactive, CF NFkB block inactive, HIF-2a block inactive, KKLEB tox inactive, TRPM1 prom inh 93.6 and Shn3 3UTR inh inactive.
CNc1cc(-n2nc(C)cc2-c2ccccc2)ncn1 was read as Peg3 prom inh inactive, CF NFkB block inactive, HIF-2a block inactive, KKLEB tox inactive, TRPM1 prom inh inactive and Shn3 3UTR inh inactive.
Screening CCCCN1/C(=C/c2ccc3ccccc3[n+]2CC)Sc2ccccc21 returned Peg3 prom inh inactive, CF NFkB block inactive, HIF-2a block inactive, KKLEB tox inactive, TRPM1 prom inh 69.1 and Shn3 3UTR inh 89.9.
`CCN1C(=O)/C(=C/N(C)C)c2ccccc21` gave Peg3 prom inh 57.4, CF NFkB block inactive, HIF-2a block inactive, KKLEB tox inactive, TRPM1 prom inh inactive and Shn3 3UTR inh inactive.
Cc1ccc(C(=O)CN(CCCC(N)=O)S(=O)(=O)c2ccc([N+](=O)[O-])cc2)cc1 was read as Peg3 prom inh inactive, CF NFkB block inactive, HIF-2a block inactive, KKLEB tox inactive, TRPM1 prom inh inactive and Shn3 3UTR inh inactive.
For CC(Nc1nc(-c2ccncc2)nc2ccccc12)c1ccccc1 (configuration not stated) the results were Peg3 prom inh inactive, CF NFkB block inactive, HIF-2a block inactive, KKLEB tox inactive, TRPM1 prom inh inactive and Shn3 3UTR inh inactive.
Screening C[C@@H]1CCCCO[C@H](CN(C)Cc2ccc(C(F)(F)F)cc2)[C@H](C)CN([C@@H](C)CO)C(=O)c2cc(NC(=O)Cc3ccccc3)ccc2O1 returned Peg3 prom inh 50.5, CF NFkB block inactive, HIF-2a block inactive, KKLEB tox inactive and Shn3 3UTR inh inactive.
CCCCCCCCN1C(=O)[C@H](CC(=O)N2CCN(C(=O)OCC)CC2)C[C@@]2(C(=O)OCC)CCCC=C12 was read as HIF-2a block inactive.
For Cc1ccc(-c2cn(-c3ccccc3)c3[n+]2CCCS3)cc1 the results were Peg3 prom inh inactive, CF NFkB block inactive, HIF-2a block inactive, KKLEB tox inactive, TRPM1 prom inh inactive and Shn3 3UTR inh inactive.
`COc1ccc(C(OCC(O)CNCCc2ccccc2)c2ccc(OC)cc2)cc1` (configuration not stated) gave Peg3 prom inh inactive, CF NFkB block inactive, HIF-2a block inactive, KKLEB tox inactive, TRPM1 prom inh inactive and Shn3 3UTR inh inactive.
`CCOC(=O)Cc1csc(/N=C/c2c(O)n(-c3ccc(C)c(C)c3)c(=O)c3ccccc23)n1` gave Peg3 prom inh inactive, CF NFkB block inactive, HIF-2a block inactive, KKLEB tox inactive, TRPM1 prom inh 66 and Shn3 3UTR inh inactive.
`CCC1CCC2(CC1)NC(CO)(CO)CO2` (configuration not stated) gave Peg3 prom inh inactive, CF NFkB block inactive, HIF-2a block inactive, KKLEB tox inactive, TRPM1 prom inh inactive and Shn3 3UTR inh inactive.
CN(C)CCCn1c2c3ccccc3ccc2c2oc(=O)c3ccccc3c21 was read as Peg3 prom inh 97, CF NFkB block inactive, HIF-2a block inactive, KKLEB tox inactive, TRPM1 prom inh 80 and Shn3 3UTR inh inactive.
For Cc1ccc(C)c2sc(N3CCN(C(=O)c4ccc([N+](=O)[O-])o4)CC3)nc12 the results were Peg3 prom inh inactive, CF NFkB block inactive, HIF-2a block inactive, KKLEB tox inactive, TRPM1 prom inh inactive and Shn3 3UTR inh inactive.
Screening Cc1c(C(=O)NCCC2=CCCCC2)oc2ccc(S(=O)(=O)N3CCOCC3)cc12 returned Peg3 prom inh 66.5, CF NFkB block inactive, HIF-2a block inactive, KKLEB tox inactive, TRPM1 prom inh inactive and Shn3 3UTR inh inactive.
For CN(C)CCNc1cccc2sc3ccc(O)cc3c(=O)c12 the results were Peg3 prom inh 99, CF NFkB block inactive, HIF-2a block 43, KKLEB tox inactive and Shn3 3UTR inh inactive.
For COc1cc(N2C(=O)C=CC2=O)ccc1N1C(=O)C=CC1=O the results were Peg3 prom inh 110.9, CF NFkB block 78.4, HIF-2a block 84.5, KKLEB tox inactive, TRPM1 prom inh 73.8 and Shn3 3UTR inh 97.6.
`Cc1cccc2nnc(-c3ccccc3)n12` gave Peg3 prom inh inactive, CF NFkB block inactive, HIF-2a block inactive, KKLEB tox inactive, TRPM1 prom inh inactive and Shn3 3UTR inh inactive.
Screening CN1CCN(C2=C(NS(=O)(=O)c3ccccc3)C(=O)c3ccccc3C2=O)CC1 returned Peg3 prom inh inactive, CF NFkB block inactive, HIF-2a block inactive, KKLEB tox inactive, TRPM1 prom inh 78.0 and Shn3 3UTR inh inactive.
Screening O=C(Nc1cccc(O)c1)c1cc(-c2ccc3c(c2)OCO3)on1 returned Peg3 prom inh inactive, CF NFkB block inactive, HIF-2a block inactive, KKLEB tox -69.6, TRPM1 prom inh inactive and Shn3 3UTR inh inactive.
Screening COc1ccc(Cl)cc1N/C(N)=N/c1nc(CSc2ccc(C)cc2)cc(=O)[nH]1 returned Peg3 prom inh inactive, CF NFkB block inactive, HIF-2a block inactive, KKLEB tox inactive, TRPM1 prom inh inactive and Shn3 3UTR inh 80.
C[C@@H]1CN([C@@H](C)CO)C(=O)Cc2cc(NC(=O)Nc3ccc(F)cc3)ccc2O[C@@H]1CN(C)Cc1ccc(Cl)c(Cl)c1 was read as Peg3 prom inh 85.3, CF NFkB block 51.6, HIF-2a block inactive, KKLEB tox inactive, TRPM1 prom inh inactive and Shn3 3UTR inh inactive.
COc1ccc(NC(=O)C2(C)CCN2Cc2cccc(OC)c2OC)cc1OC (configuration not stated) was read as Peg3 prom inh inactive, CF NFkB block inactive, HIF-2a block inactive, KKLEB tox inactive and Shn3 3UTR inh inactive.
